# According to PubChem BioAssay (NCI):
# About 79,000 compounds went through this panel and 15% of them were active in at least one assay; those are over-represented in the sample as a whole. A number with no mark means an inactive call. Active and inactive are the calls of the source. No stated cut-off is given here; in the data, active means growth inhibition above about 70%; inactive means the rest.
# What was measured:
# [1] = NCI Yeast Anticancer Drug Screen. Data for the rad50 strain (AID 155);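 further: 0% = growth of vehicle-only cultures of the same strain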; conditions: S. cerevisiae rad50 strain growth inhibition; at 50.0 µM; hits give high values
# Outline: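 Inhibition values express reduced yeast growth in compound-treated cultures relative to vehicle-treated controls.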
# [2] = NCI Yeast Anticancer Drug Screen. Data for the mec2-1 strain (AID 157); conditions: S. cerevisiae mec2-1 strain, at 50.0 µM, hits give high values
# Outline: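 Mutant yeast (mec2-1) grown with compound; growth inhibition relative to vehicle control reported.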
# [3] = NCI Yeast Anticancer Drug Screen. Data for the sgs1 mgt1 strain (AID 161);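 further: 0% = growth of cultures given vehicle only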; conditions: S. cerevisiae sgs1 mgt1 strain, at 50.0 µM, hits give high values
# Outline: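 Growth of a repair-deficient yeast mutant was monitored after compound treatment and expressed as inhibition relative to vehicle-treated cultures.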
# [4] = NCI Yeast Anticancer Drug Screen. Data for the cln2 rad14 strain (AID 165);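 further: 0% = growth equal to vehicle treated cultures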; conditions: S. cerevisiae cln2 rad14 strain, at 50.0 µM, hits give high values
# Outline: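 Readout is yeast growth inhibition versus vehicle-treated controls, using a strain with cln2 and rad14 alterations exposed to compound.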
# [5] = NCI Yeast Anticancer Drug Screen. Data for the bub3 strain (AID 167); conditions: S. cerevisiae bub3 mutant strain, at 50.0 µM, hits give high values
# Outline: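 Steps: expose the mutant yeast strain to compound; grow alongside vehicle-treated cultures; measure growth; express inhibition against the vehicle cultures.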
# [6] = NCI Yeast Anticancer Drug Screen. Data for the mlh1 rad18 strain (AID 175); conditions: S. cerevisiae mlh1 rad18 strain growth inhibition; at 50.0 µM; hits give high values
# Outline: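 Genetically defined yeast (DNA repair-deficient) exposed to compounds; growth inhibition determined relative to vehicle.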
SMILES,growth inhibition [1],growth inhibition [2],growth inhibition [3],growth inhibition [4],growth inhibition [5],growth inhibition [6]
C=CCSc1ncnc2c1c(Br)cn2C1OC(CO)C(O)C1O (configuration not stated),96.3% (active),97.5% (active),97.1% (active),97.5% (active),96.9% (active),98.3% (active)
N#C/C(=C\c1c(S(=O)(=O)O)sc2ccccc12)C(N)=O (tested in a mixture with another compound),30.3%,10.1%,17.1%,25.3%,-0.9%,21.8%
O=C(NC1CCCCC1)N(C1CCCCC1)C1CCCCC1,7.65%,9.95%,-2.05%,2.85%,23.9%,1.85%
CC(C)OP(=O)(O)CCl,-16.9%,-12.6%,-24.4%,-11.4%,-13.6%,-26.3%
CC(C)N1C(=O)c2cccc3c(Br)ccc(c23)C1=O,97.8% (active),99.3% (active),97.2% (active),98.4% (active),99.2% (active),98.5% (active)
OC1(C#CC2(O)CCCC2)CCCC1,-8.9%,-11.9%,15.4%,-8.05%,-1.2%,23.9%
CC(=O)N(C(C)=O)c1ccc2c(c1)Cc1ccccc1-2,14.9%,-12.9%,17.4%,3.85%,35.3%,15.1%
O=[N+]([O-])Cc1ccc(Cl)cc1,4.6%,18.4%,13.1%,-33%,-19.7%,15.6%
O=C(Nc1ccc(Cl)cc1)Nc1nnc2nc(C(C(=O)c3cccs3)c3nc4nnc(NC(=O)Nc5ccc(Cl)cc5)n4[nH]c3=O)c(=O)[nH]n12,1.55%,12.2%,0.1%,15.8%,0.05%,-13.8%
Cc1cccc(Cl)c1OCC(=O)Nc1ccccc1,20.9%,10.1%,20.8%,0.8%,58.6%,-3.65%
NCCCc1ccc(C(=O)O)cc1,-23.8%,1.85%,-0.5%,-40.2%,5.85%,7.75%
O=[N+]([O-])c1ccccc1SSc1ccccc1[N+](=O)[O-],-20.4%,-15.6%,-36.5%,-1.85%,-46.4%,-18.6%
CCCCCCCCCCCCCCCCC1=C(C(=O)OC)NC(N)=NC1O (configuration not stated),29%,0.25%,-20.8%,-10.1%,4.7%,22.1%
Cc1ccc(NC(=O)CC(=O)n2nc(-c3ccccc3)c(N=Nc3ccc(Cl)cc3)c2-c2ccccc2)cc1,9.95%,4%,13.9%,22.7%,46%,37.7%
CCN(CCO)CC(O)Cn1cnc2c(N)ncnc21 (configuration not stated) (tested in a mixture with another compound),-10.6%,26.2%,-11.8%,31.4%,-1.95%,17.4%
CC(=O)N1N=C(c2ccc(OCC(O)CN3CCN(CC(O)COc4ccc(C5=NN(C(C)=O)C(c6ccccc6)C5)cc4)CC3)cc2)CC1c1ccccc1 (configuration not stated),-30.6%,-25.9%,-8.85%,-30.4%,-25.9%,-3.8%
CC(C)c1nc(N)nc(N)n1,4.8%,-23.8%,5.8%,12.8%,1%,-16.8%
Cc1[nH]c2ccccc2c1C(Cc1ccccc1NC(=O)CCC(=O)O)c1c[nH]c2ccccc12 (configuration not stated),9%,-5.05%,-4.5%,-1.5%,-0.9%,1.05%
C1CCC(C2CCCC[N-]2)[N-]C1.C1CCC(C2CCCC[N-]2)[N-]C1.[Cl][Ru][Cl] (configuration not stated),47%,8.55%,29.1%,6.8%,-0.75%,18.9%

SMILES,growth inhibition [1],growth inhibition [2],growth inhibition [3],growth inhibition [4],growth inhibition [5],growth inhibition [6]
C/C(=N\NC(N)=O)C1CCCc2ccccc21 (configuration not stated),2.45%,-15.3%,-9.8%,-6.55%,-10.3%,10.2%
Cc1c(C(=O)CC(=O)C(=O)Nc2c(C(C)C)cccc2C(C)C)[n+](=O)c2ccccc2n1[O-],35.6%,39.5%,22.2%,40.5%,29.8%,36%
O=C1c2ccccc2C(=O)N1NC1=NCCN1,-12.6%,-13.3%,-13.1%,11.8%,5.5%,-1.8%
CC1(O)C=CC2CCC1C2O (configuration not stated),11.9%,-2.55%,10%,19.2%,0.15%,19.6%
CCC(=O)Nc1cccc(OC(=O)NC2CCCCC2)c1,1.35%,13.1%,16.2%,1.3%,20.2%,11.1%
CCOC(=O)CCC(NC(=O)c1ccc(Nc2nc3cc(C(F)(F)F)ccc3nc2C(=O)OCC)cc1)C(=O)OCC (configuration not stated),-20.1%,0.55%,-14.3%,-1.85%,-10%,4.9%
COC(=O)CCC(CCC(=O)O)([N+](=O)[O-])[N+](=O)[O-],2.05%,-5.65%,-6.3%,-36.4%,-12.1%,-11.8%
CCN(CCO)C(=O)C1(c2ccccc2)CCCCC1,11.8%,-9.7%,9.35%,28%,18.4%,-1.4%
CCC(C(O)C(C)C)[N+](=O)[O-] (configuration not stated),14.2%,1.45%,6.35%,-6.5%,0.05%,3.3%
C1CCCCCc2c(-c3n[nH]c4c3CCCCCCCCCC4)n[nH]c2CCCC1,-8.1%,-1.45%,-8.2%,7.9%,2.75%,43.8%
CCOCCOCCOC(C)Oc1ccc(Cl)cc1 (configuration not stated),4.05%,8.4%,-9.05%,10.7%,6.15%,9.55%
CC(C)OCCCN(Cn1c(=S)sc2ccccc21)Cn1c(=S)sc2ccccc21,66.8%,54.6%,85.9% (active),42.8%,39.2%,55.6%
O=C(C(=Cn1c(=O)cc[nH]c1=S)C(=O)c1ccccc1)c1ccccc1,-14.7%,-19.4%,-27.6%,2.95%,-15.6%,-9.7%
CCOC(=O)/C=C/SCC(N)C(=O)OCC (configuration not stated),-14.4%,-1.45%,-12.9%,19.6%,-5.55%,-4.55%
O=C(N/N=C/c1ccccn1)c1ccccc1,-1.2%,23.6%,10.7%,19.1%,13.3%,3.55%
CC#CCC1CCC(OCC)=CC1=O (configuration not stated),10.4%,9.25%,12.2%,-20%,5.9%,17.1%
C/C=C(/C)c1ccccc1,-5.1%,1.8%,-1.1%,10.4%,4.55%,24.6%
c1ncncn1,7.5%,5.95%,10.1%,3.05%,5.25%,-7.85%
